Records with an inconclusive call do not appear. Calls of active or inactive are those of the source. Calls follow the shape of the dose curve; as a rule, active = well fitted curve in the direction sought with a large enough effect; inconclusive = small, poorly fitted or top-dose-only effect, or effect the other way, or another doubt; inactive = no such curve, though single readings can be large or run the other way.
The compounds below were run against Pyruvate kinase PKLR (Homo sapiens) (UniProt P30613) (assay: Secondary LDH Assay for Activators of Human Liver Pyruvate Kinase: for Probe SAR). Details: purified hPK-L, LDH-coupled NADH fluorescence kinetic; series mostly up to 58.2 µM.
Chain of Pyruvate kinase PKLR (Homo sapiens) (P30613 whole entry, looked up): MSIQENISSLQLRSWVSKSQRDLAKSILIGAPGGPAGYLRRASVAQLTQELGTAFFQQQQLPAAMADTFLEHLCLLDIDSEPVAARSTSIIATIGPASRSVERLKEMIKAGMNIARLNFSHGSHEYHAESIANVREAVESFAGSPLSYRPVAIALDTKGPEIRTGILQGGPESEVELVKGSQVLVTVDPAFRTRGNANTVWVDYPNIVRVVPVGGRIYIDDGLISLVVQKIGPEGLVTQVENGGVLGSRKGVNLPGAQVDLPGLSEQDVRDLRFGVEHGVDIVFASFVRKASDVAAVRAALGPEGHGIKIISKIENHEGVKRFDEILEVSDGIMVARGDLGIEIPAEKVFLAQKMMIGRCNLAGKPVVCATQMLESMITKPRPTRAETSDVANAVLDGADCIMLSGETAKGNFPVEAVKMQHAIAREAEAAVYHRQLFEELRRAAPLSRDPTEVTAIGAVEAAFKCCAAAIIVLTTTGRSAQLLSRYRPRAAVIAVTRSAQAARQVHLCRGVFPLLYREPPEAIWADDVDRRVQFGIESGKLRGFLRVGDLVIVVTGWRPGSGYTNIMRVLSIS
Excerpt: NIH Chemical Genomics Center [NCGC]
Matthew G. Vander Heiden, M.D., Ph.D. [Harvard Medical School, 77 Avenue Louis Pasteur, Boston, MA 02115]
Human pyruvate kinase liver (hPK-L)enzyme was supplied as a highly purified (>95% pure) preparation from Harvard Medical School and a secondary assay was used to evaluate compounds. This assay couples the formation of pyruvate from hPK-R using lactate dehydrogenase (LDH) and NADH. The depletion of NADH is followed in a fluorescent-based kinetic assay that follows the formation of pyruvate to lactate, as catalyzed LDH. Pyruvate kinase substrates, PEP and ADP, were present in the assay at 0.1 mM and 4 mM respectively. In this kinetic assay initial rates were determined by following the fluorescence of NADH depletion.
NCGC Assay Protocol Summary:
Three uL of substrate mix (final concentration, 50 mM Tris-Cl pH 8.0, 200 mM KCl, 15 mM MgCl2, 0.1 mM PEP, 4.0 mM ADP, and 0.2 mM NADH) was dispensed into black-solid 1536 well plates. 23 nL of compounds were delivered by a pin tool and 1 uL of enzyme mix (final concentrations, 10 nM hPK-L and 1 uM of LDH) was added. Plates were immediately placed in ViewLux (Perkin Elmer) and NADH fluorescence was determined at 30 second exposure intervals for between 3 and 6 minutes. Data were normalized to the uninhibited and EC100 activation using known activators such as fructose-bis-phosphate.

outcome, inactive:
O=C1c2ccccc2C(=O)N1c1cnc2ccccc2c1, CNc1cccc(S(=O)(=O)N2CCCN(S(=O)(=O)c3ccc4c(c3)OCCO4)CC2)c1, Cc1ccc(NS(=O)(=O)c2ccc(Cl)cc2)cc1C, COc1ccccc1OC1=NS(=O)(=O)c2ccccc21, CNc1cccc(S(=O)(=O)N2CCN(S(=O)(=O)c3ccc4c(c3)OCCO4)CC2)c1, O=C1CCc2cc(S(=O)(=O)Nc3ccc(Cl)cc3)ccc2N1, Cc1ccc(NS(=O)(=O)c2ccc(F)cc2)cc1C, Cc1nc(-c2ccc(S(=O)(=O)Nc3ccc(C)c(C)c3)s2)cs1, O=C1c2ccccc2C(=O)N1c1ccncc1, Cc1ccc(NS(=O)(=O)c2cc3c(cc2Br)NC(=O)CO3)cc1C, O=C1c2ccccc2C(=O)N1c1cccc(=O)[nH]1, Cc1ccc(NS(=O)(=O)c2ccc3c(c2)CCC(=O)N3)cc1F, Cc1cc2c(s1)c1cnn(Cc3ccccc3F)c(=O)c1n2C, Cc1ccc(-c2nc3cnccn3c2Nc2ccc(C(C)C)cc2)o1, COc1cccc(Cn2ncc3c4sc(SC)cc4n(C)c3c2=O)c1, Cc1cccc(NS(=O)(=O)c2ccc3c(c2)CCC(=O)N3)c1, Cc1ccc(NS(=O)(=O)c2cc3c(cc2Cl)CCC(=O)N3)cc1Cl, O=C1c2ccccc2C(=O)N1c1cncc2ccccc12, Cc1ccc(NS(=O)(=O)c2ccc3c(ccn3C)c2)cc1C, Cc1ccc2nc(-c3ccc(C)o3)c(Nc3ccc4c(c3)OCO4)n2c1, COc1ccc(Nc2c(-c3ccc(C)o3)nc3ccccn23)cc1, Nc1cccc(S(=O)(=O)N2CCCN(S(=O)(=O)c3ccc4c(c3)OCCO4)CC2)c1, Cc1ccc(NS(=O)(=O)c2ccc3ccccc3c2)cc1C, CN(C)c1cccc(S(=O)(=O)N2CCCN(S(=O)(=O)c3ccc4c(c3)OCCO4)CC2)c1, Cc1ccc(NS(=O)(=O)c2ccc3c(c2)CC(=O)N3C)cc1C, Cn1c2cc(S(C)=O)sc2c2cnn(Cc3cccc(O)c3)c(=O)c21 (stereo not given), O=C1CCc2cc(S(=O)(=O)Nc3ccc(Cl)c(Cl)c3)c(F)cc2N1, Cc1ccc(NS(=O)(=O)c2cc3c(cc2C)OCC(=O)N3)cc1C, O=C1CCc2cc(S(=O)(=O)Nc3ccc4c(c3)OCCO4)ccc2N1, CCNc1cccc(S(=O)(=O)N2CCCN(S(=O)(=O)c3ccc4c(c3)OCCO4)CC2)c1, Cc1ccc(NS(=O)(=O)c2cc3c(cc2N2CCC2)NC(=O)CC3)cc1C, O=C1CCc2cc(S(=O)(=O)Nc3ccc(F)cc3)ccc2N1, O=C1c2ccccc2C(=O)N1C1CCCCC1, Cc1ccc(C)c(OC2=NS(=O)(=O)c3ccccc32)c1, O=C1c2ccccc2C(=O)N1c1ncccc1O, Cc1ccc(Cl)cc1NS(=O)(=O)c1cc2c(cc1F)NC(=O)CC2, CC(=O)N1CCCc2cc(S(=O)(=O)Nc3ccc(C)c(C)c3)ccc21, COc1cccc(Cn2ncc3c4sc(S(C)=O)cc4n(C)c3c2=O)c1 (stereo not given), CNc1cc2c(cc1S(=O)(=O)Nc1ccc(C)c(C)c1)CCC(=O)N2, Cc1ccc(NS(=O)(=O)c2ccc(N3CCCC3=O)cc2)cc1C

Source: PubChem BioAssay AID2625 (National Center for Advancing Translational Sciences (NCATS), 2010)
